In the supplement of paper PMC6555819:

System: RARg homodimer (NR concentration 270 nM)
Assay: PBM binding z-score (relative to random genomic background probes); higher = stronger binding; sequences stand for … in GC…GCGATTGACAGCGTAGAATGAAGG
Outline: (§1)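 Scanned fluorescence from custom Agilent 4×180K protein-binding microarrays was regression-normalized. Binding z-scores use random background probes as reference. Ligand-free nuclear receptor dimers were incubated on the arrays for 1 h and detected with antibodies against each partner (one per run).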

Question: For GGAAAGAGGGCATTCGAGTTGATAGCATGGCGAT, which PBM binding z-score is on record?
Answer: The PBM binding z-score was 1.82.

Question: Which PBM binding z-score does the source give for CCTACTGGGCCAAGAAAGGTCATTGATTCAGTGA here?
Answer: The PBM binding z-score was 3.46.

Question: Which PBM binding z-score does the source give for GCAGACAGTTGAAACGCAGGTAACTCAGGGTGGC here?
Answer: The PBM binding z-score was -0.397.

Question: CCGACTGGGGCAAAGCTTACCATACTCAGTACGA was tested. Which PBM binding z-score did it give?
Answer: Its PBM binding z-score is 0.339.

Question: Which PBM binding z-score does the source give for TAGCCTAGGTCAGATCGGGCCAATATACGCTATA here?
Answer: The PBM binding z-score was 3.4.

Question: With CGTCCGAGGTCAGCAGGTCAGTGAAAGCGACGTG as the sequence, how does the PBM binding z-score read?
Answer: Its PBM binding z-score is 7.31.

Question: With ATCTCTAGGTAAAAGCTCAGTGAATCCCGAGGAT as the sequence, how does the PBM binding z-score read?
Answer: Its PBM binding z-score is 0.135.

Question: Which PBM binding z-score does the source give for GGAACGAGGGCAAGTTGATACCAGAGTTTGATGG here?
Answer: The PBM binding z-score was 2.1.

Question: How did the PBM binding z-score turn out when AGAATGAGGTTATTAAGTTCAGGGAATTGCGGTC was run?
Answer: Its PBM binding z-score is 1.43.

Question: For GCTAGTTGGTTAGTAAAAGGTCACACACCGGTCG, which PBM binding z-score is on record?
Answer: Its PBM binding z-score is 4.08.

Question: AATACAGTGTCACTAGGCCAGAGTAGGTACGAAT was tested. Which PBM binding z-score did it give?
Answer: Its PBM binding z-score is 0.864.

Question: With GGAACGAGGGCAAGTTGCTAGCAGAGTTTGATGG as the sequence, how does the PBM binding z-score read?
Answer: Its PBM binding z-score is 2.1.

Question: ATACCAAGGTGATCGTGAGGTCGTGGATACTAAC was tested. Which PBM binding z-score did it give?
Answer: The PBM binding z-score was 0.919.

Question: Which PBM binding z-score does the source give for TGTCAAAGTTCAAATGTAACGTAAGTATCCACAC here?
Answer: Its PBM binding z-score is 5.93.

Question: Which PBM binding z-score does the source give for CCTACTGGGCCAAGGTCATTGTTCAGTCAAAGCA here?
Answer: Its PBM binding z-score is 2.71.

Question: With TCGAGTAGGTTAGTCGGGGCATTTAGCCAACATA as the sequence, how does the PBM binding z-score read?
Answer: Its PBM binding z-score is -0.0384.

Question: Which PBM binding z-score does the source give for CCGAGTAGGTTATGGGGCTTTCAGGCAACGGTGA here?
Answer: Its PBM binding z-score is 0.1.

Question: With AGAACGAGGGCACGCTGAGTTGATAGGAGAGTAG as the sequence, how does the PBM binding z-score read?
Answer: The PBM binding z-score was 1.99.

Question: Which PBM binding z-score does the source give for CCGACTGGGGCAAAGGTTACCATTCTCAGTACGA here?
Answer: Its PBM binding z-score is 1.6.

Question: CCTTACGGGTCACTGACAGATTATAGCATTTGGA was tested. Which PBM binding z-score did it give?
Answer: Its PBM binding z-score is 4.43.

Question: For CGTCCAAGGTGAAAGGTCAGTGAAGAGATGACGG, which PBM binding z-score is on record?
Answer: Its PBM binding z-score is 5.76.

Question: Which PBM binding z-score does the source give for ACAGAAAGGTGAGTGAAGGTAACTCAGCTGGACG here?
Answer: The PBM binding z-score was 1.59.

Question: Which PBM binding z-score does the source give for TGTCAAAGTTCAAAGGTAACGGAAGTATCCACAC here?
Answer: The PBM binding z-score was 5.94.

Question: How did the PBM binding z-score turn out when ACCGAAAGGTCGAGGTGAGTATAGAGAAAGGGAA was run?
Answer: Its PBM binding z-score is 4.43.

Question: With ATCTCTCGGTAAGACTCAGTTCAGTGAAGAACGC as the sequence, how does the PBM binding z-score read?
Answer: Its PBM binding z-score is 0.481.

Question: How did the PBM binding z-score turn out when CCTTACGGGTCAAGATTATAGCACGGGTGGTACG was run?
Answer: Its PBM binding z-score is 4.24.

Question: How did the PBM binding z-score turn out when ATCTCTAGGTAACCAAGTTAAGTGAATGCCGAAC was run?
Answer: Its PBM binding z-score is 0.306.

Question: Which PBM binding z-score does the source give for GATACAGGCTCAAGGCCAGAGTACGCGTATTGAT here?
Answer: Its PBM binding z-score is 0.128.

Question: GCAAGCAGGCCATTTGGGTCACTCAATGACGGGC was tested. Which PBM binding z-score did it give?
Answer: Its PBM binding z-score is 1.18.

Question: AGAATGAGGTTATACGTCGATCAGGGAAGAAAGT was tested. Which PBM binding z-score did it give?
Answer: Its PBM binding z-score is 0.993.

Question: TATACAGGTTCAAAGGCCAGAGTACGAATGTCGA was tested. Which PBM binding z-score did it give?
Answer: Its PBM binding z-score is 1.79.

Question: For ACTAGCAGGCGAAGTTTGGGTCACTCAAACAAAG, which PBM binding z-score is on record?
Answer: Its PBM binding z-score is 0.54.

Question: For ATTTCTAGGTAAGACTCAGTTCAGTGAAGAACGC, which PBM binding z-score is on record?
Answer: The PBM binding z-score was 0.283.

Question: Which PBM binding z-score does the source give for GCTATTGGTTGAAAGGGCAACCGAATGATTCTCG here?
Answer: Its PBM binding z-score is 1.27.

Question: With CGAACTAGGTCATCCTGGACAGTGAATACATTGA as the sequence, how does the PBM binding z-score read?
Answer: The PBM binding z-score was 4.56.

Question: Which PBM binding z-score does the source give for ATATCTAGGTTAAGGGTCATTCAGGTTGGTTCGC here?
Answer: Its PBM binding z-score is 3.86.

Question: How did the PBM binding z-score turn out when ATATGTTGGTTAAGGGTCATTCAGGTTGGTTCGC was run?
Answer: The PBM binding z-score was 3.25.

Question: For CAAACTAGGTCAACGGTCAAAGTCGAGCCAACCA, which PBM binding z-score is on record?
Answer: The PBM binding z-score was 5.4.

Question: With TCTGATAGGTCAACGATGGTCAGCTAATCTGCTA as the sequence, how does the PBM binding z-score read?
Answer: The PBM binding z-score was 5.89.

Question: Which PBM binding z-score does the source give for AGTATGAGGTTATACGTAGATCAGGGAAGAAAGT here?
Answer: The PBM binding z-score was 1.26.

System: RXRa DBDmut IVT, anti-RXR (DBD mutation: RXRa K156A/R161A, NR concentration 90 nM)
Assay: as above
Outline: as §1

Question: With GGAAAGAGGGCATTCGAGTTGATAGCATGGCGAT as the sequence, how does the PBM binding z-score read?
Answer: Its PBM binding z-score is 2.67.

Question: CCTACTGGGCCAAGAAAGGTCATTGATTCAGTGA was tested. Which PBM binding z-score did it give?
Answer: Its PBM binding z-score is 0.261.

Question: For GCAGACAGTTGAAACGCAGGTAACTCAGGGTGGC, which PBM binding z-score is on record?
Answer: The PBM binding z-score was -0.408.

Question: Which PBM binding z-score does the source give for CCGACTGGGGCAAAGCTTACCATACTCAGTACGA here?
Answer: The PBM binding z-score was 0.525.

Question: TAGCCTAGGTCAGATCGGGCCAATATACGCTATA was tested. Which PBM binding z-score did it give?
Answer: The PBM binding z-score was -0.355.

Question: For CGTCCGAGGTCAGCAGGTCAGTGAAAGCGACGTG, which PBM binding z-score is on record?
Answer: Its PBM binding z-score is 2.99.

Question: For ATCTCTAGGTAAAAGCTCAGTGAATCCCGAGGAT, which PBM binding z-score is on record?
Answer: Its PBM binding z-score is -0.625.

Question: How did the PBM binding z-score turn out when GGAACGAGGGCAAGTTGATACCAGAGTTTGATGG was run?
Answer: The PBM binding z-score was 2.56.

Question: With AGAATGAGGTTATTAAGTTCAGGGAATTGCGGTC as the sequence, how does the PBM binding z-score read?
Answer: The PBM binding z-score was 3.07.

Question: How did the PBM binding z-score turn out when GCTAGTTGGTTAGTAAAAGGTCACACACCGGTCG was run?
Answer: Its PBM binding z-score is 0.675.

Question: AATACAGTGTCACTAGGCCAGAGTAGGTACGAAT was tested. Which PBM binding z-score did it give?
Answer: Its PBM binding z-score is 0.0246.

Question: GGAACGAGGGCAAGTTGCTAGCAGAGTTTGATGG was tested. Which PBM binding z-score did it give?
Answer: The PBM binding z-score was 2.26.

Question: ATACCAAGGTGATCGTGAGGTCGTGGATACTAAC was tested. Which PBM binding z-score did it give?
Answer: Its PBM binding z-score is 0.217.

Question: For TGTCAAAGTTCAAATGTAACGTAAGTATCCACAC, which PBM binding z-score is on record?
Answer: The PBM binding z-score was 4.69.

Question: With CCTACTGGGCCAAGGTCATTGTTCAGTCAAAGCA as the sequence, how does the PBM binding z-score read?
Answer: The PBM binding z-score was 1.59.

Question: How did the PBM binding z-score turn out when TCGAGTAGGTTAGTCGGGGCATTTAGCCAACATA was run?
Answer: Its PBM binding z-score is 0.477.

Question: CCGAGTAGGTTATGGGGCTTTCAGGCAACGGTGA was tested. Which PBM binding z-score did it give?
Answer: The PBM binding z-score was -0.273.

Question: How did the PBM binding z-score turn out when AGAACGAGGGCACGCTGAGTTGATAGGAGAGTAG was run?
Answer: Its PBM binding z-score is 1.77.

Question: For CCGACTGGGGCAAAGGTTACCATTCTCAGTACGA, which PBM binding z-score is on record?
Answer: Its PBM binding z-score is 0.683.

Question: Which PBM binding z-score does the source give for CCTTACGGGTCACTGACAGATTATAGCATTTGGA here?
Answer: The PBM binding z-score was 2.1.

Question: How did the PBM binding z-score turn out when CGTCCAAGGTGAAAGGTCAGTGAAGAGATGACGG was run?
Answer: Its PBM binding z-score is 0.481.

Question: For ACAGAAAGGTGAGTGAAGGTAACTCAGCTGGACG, which PBM binding z-score is on record?
Answer: The PBM binding z-score was -0.371.

Question: Which PBM binding z-score does the source give for TGTCAAAGTTCAAAGGTAACGGAAGTATCCACAC here?
Answer: Its PBM binding z-score is 4.29.

Question: Which PBM binding z-score does the source give for ACCGAAAGGTCGAGGTGAGTATAGAGAAAGGGAA here?
Answer: The PBM binding z-score was 0.832.

Question: How did the PBM binding z-score turn out when ATCTCTCGGTAAGACTCAGTTCAGTGAAGAACGC was run?
Answer: The PBM binding z-score was 0.833.

Question: Which PBM binding z-score does the source give for CCTTACGGGTCAAGATTATAGCACGGGTGGTACG here?
Answer: Its PBM binding z-score is 0.558.

Question: For ATCTCTAGGTAACCAAGTTAAGTGAATGCCGAAC, which PBM binding z-score is on record?
Answer: Its PBM binding z-score is -0.119.

Question: GATACAGGCTCAAGGCCAGAGTACGCGTATTGAT was tested. Which PBM binding z-score did it give?
Answer: Its PBM binding z-score is -0.619.

Question: Which PBM binding z-score does the source give for GCAAGCAGGCCATTTGGGTCACTCAATGACGGGC here?
Answer: The PBM binding z-score was -0.0801.

Question: For AGAATGAGGTTATACGTCGATCAGGGAAGAAAGT, which PBM binding z-score is on record?
Answer: The PBM binding z-score was 1.69.

Question: Which PBM binding z-score does the source give for TATACAGGTTCAAAGGCCAGAGTACGAATGTCGA here?
Answer: Its PBM binding z-score is 4.01.

Question: With ACTAGCAGGCGAAGTTTGGGTCACTCAAACAAAG as the sequence, how does the PBM binding z-score read?
Answer: Its PBM binding z-score is -0.3.

Question: ATTTCTAGGTAAGACTCAGTTCAGTGAAGAACGC was tested. Which PBM binding z-score did it give?
Answer: The PBM binding z-score was 0.956.

Question: Which PBM binding z-score does the source give for GCTATTGGTTGAAAGGGCAACCGAATGATTCTCG here?
Answer: The PBM binding z-score was 0.0979.

Question: CGAACTAGGTCATCCTGGACAGTGAATACATTGA was tested. Which PBM binding z-score did it give?
Answer: Its PBM binding z-score is 2.37.

Question: For ATATCTAGGTTAAGGGTCATTCAGGTTGGTTCGC, which PBM binding z-score is on record?
Answer: The PBM binding z-score was 2.66.

Question: With ATATGTTGGTTAAGGGTCATTCAGGTTGGTTCGC as the sequence, how does the PBM binding z-score read?
Answer: Its PBM binding z-score is 2.11.

Question: CAAACTAGGTCAACGGTCAAAGTCGAGCCAACCA was tested. Which PBM binding z-score did it give?
Answer: The PBM binding z-score was 2.12.

Question: How did the PBM binding z-score turn out when TCTGATAGGTCAACGATGGTCAGCTAATCTGCTA was run?
Answer: The PBM binding z-score was 1.21.

Question: For AGTATGAGGTTATACGTAGATCAGGGAAGAAAGT, which PBM binding z-score is on record?
Answer: Its PBM binding z-score is 1.67.
